Reference: article PMC7862700, “An all-to-all approach to the identification of sequence-specific readers for epigenetic DNA modifications on cytosine”

How the values were obtained:
Experiment in all cases: DAPPL (digital affinity profiling via proximity ligation, sequencing); 10 mM Tris-HCl pH 7.5, 50 mM NaCl, 1 mM DTT, 4% glycerol, room temperature, 30 min; GST-TFs on glutathione beads, 16-mer random dsDNA library, 0.1% formaldehyde crosslink after washing; high values mean tight binding
[1] = target: T1, FEV (Homo sapiens, UniProt Q99581 1-238); details: protein: recombinant; tags: N-terminal GST; dsDNA, one strand shown
T1 sequence: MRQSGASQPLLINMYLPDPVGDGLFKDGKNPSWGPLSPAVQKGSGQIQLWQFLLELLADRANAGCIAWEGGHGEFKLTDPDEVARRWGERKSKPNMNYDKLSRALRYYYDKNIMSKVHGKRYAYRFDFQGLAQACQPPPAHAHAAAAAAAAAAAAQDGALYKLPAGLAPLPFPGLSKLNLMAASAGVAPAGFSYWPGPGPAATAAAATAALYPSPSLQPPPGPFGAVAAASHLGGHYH
Procedure, shortened: (§1)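 Binding signal is given per hexamer as its read frequency for a factor divided by its frequency in the tag-only sample. GST-fused human transcription factors were expressed in yeast, captured on glutathione beads, barcoded with DNA and pooled with that sample, then incubated with 200 nmole of a 16-mer random double-stranded DNA library in Tris/NaCl/DTT/glycerol buffer for 30 min at room temperature. The pools were then washed, crosslinked, proximity-ligated, amplified by PCR and sequenced on an Illumina NextSeq500.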

[2] = target: ETV5 (Homo sapiens, UniProt P41161 1-510); details: protein: recombinant; tags: N-terminal GST; dsDNA, one strand shown
Sequence of ETV5 (P41161 whole entry): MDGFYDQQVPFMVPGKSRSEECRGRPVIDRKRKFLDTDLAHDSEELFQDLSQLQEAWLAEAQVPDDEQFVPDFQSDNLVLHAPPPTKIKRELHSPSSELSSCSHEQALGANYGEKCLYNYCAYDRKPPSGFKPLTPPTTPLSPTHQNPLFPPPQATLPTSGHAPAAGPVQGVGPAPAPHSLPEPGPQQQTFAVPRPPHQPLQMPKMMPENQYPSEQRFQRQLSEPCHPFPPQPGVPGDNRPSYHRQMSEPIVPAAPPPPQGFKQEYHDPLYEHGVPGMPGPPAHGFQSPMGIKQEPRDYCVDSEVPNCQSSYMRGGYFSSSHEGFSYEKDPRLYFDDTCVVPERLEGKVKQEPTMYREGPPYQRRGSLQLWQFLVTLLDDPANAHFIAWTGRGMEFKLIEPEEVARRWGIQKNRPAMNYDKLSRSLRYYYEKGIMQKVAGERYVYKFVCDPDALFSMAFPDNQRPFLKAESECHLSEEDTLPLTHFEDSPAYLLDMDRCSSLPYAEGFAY
Procedure, shortened: as §1

[3] = target: HSF1 (Homo sapiens, UniProt Q00613 1-529); details: protein: recombinant; tags: N-terminal GST; chain copies: 3; dsDNA, one strand shown
Sequence of HSF1 (Q00613 whole entry): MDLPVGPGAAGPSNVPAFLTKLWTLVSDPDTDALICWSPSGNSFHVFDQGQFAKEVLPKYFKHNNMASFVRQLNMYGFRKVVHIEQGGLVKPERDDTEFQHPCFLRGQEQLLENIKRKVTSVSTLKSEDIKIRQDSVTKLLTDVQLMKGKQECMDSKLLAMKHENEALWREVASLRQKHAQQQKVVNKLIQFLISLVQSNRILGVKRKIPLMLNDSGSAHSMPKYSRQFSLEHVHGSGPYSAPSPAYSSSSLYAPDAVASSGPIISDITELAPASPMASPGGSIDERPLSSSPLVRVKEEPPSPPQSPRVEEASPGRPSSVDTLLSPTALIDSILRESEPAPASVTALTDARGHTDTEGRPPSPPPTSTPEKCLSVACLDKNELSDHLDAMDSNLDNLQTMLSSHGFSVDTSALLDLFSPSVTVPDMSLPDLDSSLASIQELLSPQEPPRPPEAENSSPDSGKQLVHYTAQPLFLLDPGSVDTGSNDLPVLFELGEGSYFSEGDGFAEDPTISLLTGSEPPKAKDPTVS
Procedure, shortened: as §1

[4] = target: T2, SPIC (Homo sapiens, UniProt Q8N5J4 1-248); details: protein: recombinant; tags: N-terminal GST; dsDNA, one strand shown
T2 sequence: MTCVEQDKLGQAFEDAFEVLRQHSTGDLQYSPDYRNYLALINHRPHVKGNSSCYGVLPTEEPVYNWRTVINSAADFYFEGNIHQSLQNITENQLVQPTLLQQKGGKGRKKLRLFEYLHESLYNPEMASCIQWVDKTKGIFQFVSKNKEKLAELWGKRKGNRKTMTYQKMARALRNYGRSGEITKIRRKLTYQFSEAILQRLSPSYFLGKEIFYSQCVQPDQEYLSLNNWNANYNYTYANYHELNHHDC
Procedure, shortened: as §1

[5] = target: ELF4 (Homo sapiens, UniProt Q99607 1-663); details: protein: recombinant; tags: N-terminal GST; dsDNA, one strand shown
Sequence of ELF4 (Q99607 whole entry): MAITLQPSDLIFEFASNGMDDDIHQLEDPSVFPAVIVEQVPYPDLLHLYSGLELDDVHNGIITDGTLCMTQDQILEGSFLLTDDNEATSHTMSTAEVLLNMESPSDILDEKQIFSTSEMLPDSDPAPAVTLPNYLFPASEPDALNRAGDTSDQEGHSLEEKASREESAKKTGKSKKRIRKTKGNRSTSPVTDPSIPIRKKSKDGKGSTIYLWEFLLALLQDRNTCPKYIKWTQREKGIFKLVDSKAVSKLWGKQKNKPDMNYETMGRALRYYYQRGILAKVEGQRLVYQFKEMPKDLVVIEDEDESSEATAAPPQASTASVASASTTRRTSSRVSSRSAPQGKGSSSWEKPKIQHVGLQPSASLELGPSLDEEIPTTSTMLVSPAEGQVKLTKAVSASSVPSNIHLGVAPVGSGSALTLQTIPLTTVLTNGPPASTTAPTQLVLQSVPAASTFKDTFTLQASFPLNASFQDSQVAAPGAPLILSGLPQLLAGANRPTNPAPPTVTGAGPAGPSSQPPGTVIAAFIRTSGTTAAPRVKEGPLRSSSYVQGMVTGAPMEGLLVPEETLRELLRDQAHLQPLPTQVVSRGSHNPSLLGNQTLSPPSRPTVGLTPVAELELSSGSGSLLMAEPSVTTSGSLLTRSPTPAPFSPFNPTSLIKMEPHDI
Procedure, shortened: as §1

[6] = target: T3, ELK4 (Homo sapiens, UniProt P28324-2 1-405); details: protein: recombinant; tags: N-terminal GST; dsDNA, one strand shown
T3 sequence: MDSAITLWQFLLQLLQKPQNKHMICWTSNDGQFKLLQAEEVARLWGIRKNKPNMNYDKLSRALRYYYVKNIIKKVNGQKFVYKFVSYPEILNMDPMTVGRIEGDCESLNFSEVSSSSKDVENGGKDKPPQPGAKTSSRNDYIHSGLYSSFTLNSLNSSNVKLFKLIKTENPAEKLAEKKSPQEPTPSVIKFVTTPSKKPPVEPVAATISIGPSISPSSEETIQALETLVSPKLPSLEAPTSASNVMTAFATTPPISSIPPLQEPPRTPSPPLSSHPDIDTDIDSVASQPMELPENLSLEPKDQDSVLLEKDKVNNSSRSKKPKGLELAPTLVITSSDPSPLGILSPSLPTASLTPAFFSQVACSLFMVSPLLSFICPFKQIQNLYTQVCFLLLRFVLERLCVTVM
Procedure, shortened: as §1

[7] = target: T4, ETV2 (Homo sapiens, UniProt O00321 1-342); details: protein: recombinant; tags: N-terminal GST; dsDNA, one strand shown
T4 sequence: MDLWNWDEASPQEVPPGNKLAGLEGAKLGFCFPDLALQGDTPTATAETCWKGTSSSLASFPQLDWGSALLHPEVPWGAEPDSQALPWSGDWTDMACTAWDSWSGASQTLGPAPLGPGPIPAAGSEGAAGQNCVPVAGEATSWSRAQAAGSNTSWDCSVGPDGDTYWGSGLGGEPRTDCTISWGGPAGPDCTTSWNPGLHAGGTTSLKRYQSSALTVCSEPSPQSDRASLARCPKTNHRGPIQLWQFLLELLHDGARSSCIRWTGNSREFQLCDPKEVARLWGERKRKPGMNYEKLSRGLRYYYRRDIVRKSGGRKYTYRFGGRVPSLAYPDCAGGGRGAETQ
Procedure, shortened: as §1

[8] = target: T5, ELF3 (Homo sapiens, UniProt P78545 1-371); details: protein: recombinant; tags: N-terminal GST; dsDNA, one strand shown
T5 sequence: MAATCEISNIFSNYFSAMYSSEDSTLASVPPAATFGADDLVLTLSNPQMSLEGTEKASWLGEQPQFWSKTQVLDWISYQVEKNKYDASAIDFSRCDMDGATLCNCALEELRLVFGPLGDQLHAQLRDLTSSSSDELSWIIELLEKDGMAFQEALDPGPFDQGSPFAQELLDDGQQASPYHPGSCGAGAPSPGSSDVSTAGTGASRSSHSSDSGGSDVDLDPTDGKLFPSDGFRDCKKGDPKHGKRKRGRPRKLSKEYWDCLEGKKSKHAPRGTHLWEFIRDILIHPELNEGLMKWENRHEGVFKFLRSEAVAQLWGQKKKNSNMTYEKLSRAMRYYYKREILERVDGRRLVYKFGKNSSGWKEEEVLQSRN
Procedure, shortened: as §1

[9] = target: CRX (Homo sapiens, UniProt O43186 1-299); details: protein: recombinant; tags: N-terminal GST; dsDNA, one strand shown
Sequence of CRX (O43186 whole entry): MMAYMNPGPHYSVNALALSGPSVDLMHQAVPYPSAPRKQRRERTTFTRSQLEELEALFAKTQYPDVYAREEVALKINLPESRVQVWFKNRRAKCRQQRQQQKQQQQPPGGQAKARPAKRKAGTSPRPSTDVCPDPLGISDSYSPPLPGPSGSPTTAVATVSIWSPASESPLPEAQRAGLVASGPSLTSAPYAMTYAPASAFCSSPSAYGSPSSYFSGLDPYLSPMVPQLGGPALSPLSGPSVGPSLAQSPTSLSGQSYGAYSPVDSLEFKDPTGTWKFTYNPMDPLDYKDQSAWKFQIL
Procedure, shortened: as §1

[10] = target: ETV1 (Homo sapiens, UniProt P50549 1-477); details: protein: recombinant; tags: N-terminal GST; dsDNA, one strand shown
Sequence of ETV1 (P50549 whole entry): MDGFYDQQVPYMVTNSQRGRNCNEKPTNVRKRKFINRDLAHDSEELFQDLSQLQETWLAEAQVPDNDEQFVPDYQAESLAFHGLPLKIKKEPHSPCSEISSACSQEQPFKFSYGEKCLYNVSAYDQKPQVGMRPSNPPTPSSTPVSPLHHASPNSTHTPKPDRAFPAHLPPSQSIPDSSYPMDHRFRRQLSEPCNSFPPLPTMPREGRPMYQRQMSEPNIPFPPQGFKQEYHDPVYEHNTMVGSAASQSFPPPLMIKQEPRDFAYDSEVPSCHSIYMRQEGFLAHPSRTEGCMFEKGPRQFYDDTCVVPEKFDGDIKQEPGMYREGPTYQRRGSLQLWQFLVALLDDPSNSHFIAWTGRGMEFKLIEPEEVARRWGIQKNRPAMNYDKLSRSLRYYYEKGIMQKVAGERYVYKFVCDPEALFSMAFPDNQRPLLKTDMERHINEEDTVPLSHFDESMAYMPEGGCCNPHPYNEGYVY
Procedure, shortened: as §1

[11] = target: T6, ERF (Homo sapiens, UniProt P50548 1-548); details: protein: recombinant; tags: N-terminal GST; dsDNA, one strand shown
T6 sequence: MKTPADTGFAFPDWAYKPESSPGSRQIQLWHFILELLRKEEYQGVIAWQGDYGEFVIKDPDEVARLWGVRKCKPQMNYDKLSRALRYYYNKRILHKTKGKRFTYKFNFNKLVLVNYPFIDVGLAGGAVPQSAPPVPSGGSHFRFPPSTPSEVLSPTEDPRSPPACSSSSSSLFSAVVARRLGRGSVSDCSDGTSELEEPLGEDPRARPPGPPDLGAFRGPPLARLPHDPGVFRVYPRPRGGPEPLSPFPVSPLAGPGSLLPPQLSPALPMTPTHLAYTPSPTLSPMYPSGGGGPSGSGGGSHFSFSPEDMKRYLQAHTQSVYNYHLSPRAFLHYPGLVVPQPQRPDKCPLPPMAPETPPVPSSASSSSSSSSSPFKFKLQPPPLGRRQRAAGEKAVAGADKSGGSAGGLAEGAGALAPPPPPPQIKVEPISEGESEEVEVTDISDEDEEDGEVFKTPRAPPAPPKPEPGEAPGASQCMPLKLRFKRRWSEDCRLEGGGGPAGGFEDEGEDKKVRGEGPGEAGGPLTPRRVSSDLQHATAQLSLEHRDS
Procedure, shortened: as §1

[12] = target: T7, ETV3L (Homo sapiens, UniProt Q6ZN32 1-361); details: protein: recombinant; tags: N-terminal GST; dsDNA, one strand shown
T7 sequence: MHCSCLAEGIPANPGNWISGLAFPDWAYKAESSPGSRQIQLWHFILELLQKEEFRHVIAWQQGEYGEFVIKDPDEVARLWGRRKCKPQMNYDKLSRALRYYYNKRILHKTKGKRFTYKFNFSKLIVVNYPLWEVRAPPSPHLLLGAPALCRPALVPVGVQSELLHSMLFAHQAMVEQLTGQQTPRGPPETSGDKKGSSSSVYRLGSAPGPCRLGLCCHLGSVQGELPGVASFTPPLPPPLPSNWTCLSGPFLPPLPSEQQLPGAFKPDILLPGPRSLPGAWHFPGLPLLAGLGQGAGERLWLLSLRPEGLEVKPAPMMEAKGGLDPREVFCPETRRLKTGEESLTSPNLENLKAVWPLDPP
Procedure, shortened: as §1

[13] = target: T8, ETS2 (Homo sapiens, UniProt P15036 1-469); details: protein: recombinant; tags: N-terminal GST; dsDNA, one strand shown
T8 sequence: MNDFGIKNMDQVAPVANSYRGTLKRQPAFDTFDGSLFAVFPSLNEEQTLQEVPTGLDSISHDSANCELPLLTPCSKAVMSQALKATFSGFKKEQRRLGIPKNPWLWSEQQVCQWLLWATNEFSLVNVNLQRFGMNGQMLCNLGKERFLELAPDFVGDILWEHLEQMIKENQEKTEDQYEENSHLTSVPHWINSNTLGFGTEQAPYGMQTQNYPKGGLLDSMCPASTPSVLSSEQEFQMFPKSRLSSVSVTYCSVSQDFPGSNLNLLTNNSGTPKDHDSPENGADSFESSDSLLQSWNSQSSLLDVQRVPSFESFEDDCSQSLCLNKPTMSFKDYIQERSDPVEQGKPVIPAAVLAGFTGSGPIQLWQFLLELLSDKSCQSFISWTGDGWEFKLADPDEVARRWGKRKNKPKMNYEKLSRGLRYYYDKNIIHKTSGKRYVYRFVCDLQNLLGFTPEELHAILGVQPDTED
Procedure, shortened: as §1

[14] = target: T9, SPDEF (Homo sapiens, UniProt O95238 1-335); details: protein: recombinant; tags: N-terminal GST; dsDNA, one strand shown
T9 sequence: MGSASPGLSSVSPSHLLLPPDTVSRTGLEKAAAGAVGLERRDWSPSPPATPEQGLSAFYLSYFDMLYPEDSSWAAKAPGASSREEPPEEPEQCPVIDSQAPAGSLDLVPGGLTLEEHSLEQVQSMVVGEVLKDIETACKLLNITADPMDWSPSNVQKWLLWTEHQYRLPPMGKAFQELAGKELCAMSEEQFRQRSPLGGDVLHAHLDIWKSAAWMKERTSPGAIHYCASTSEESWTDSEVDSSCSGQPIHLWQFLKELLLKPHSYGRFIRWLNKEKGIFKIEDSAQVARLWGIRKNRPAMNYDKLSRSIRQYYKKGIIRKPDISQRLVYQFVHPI
Procedure, shortened: as §1

[15] = target: T10, ETV7 (Homo sapiens, UniProt Q9Y603 1-341); details: protein: recombinant; tags: N-terminal GST; dsDNA, one strand shown
T10 sequence: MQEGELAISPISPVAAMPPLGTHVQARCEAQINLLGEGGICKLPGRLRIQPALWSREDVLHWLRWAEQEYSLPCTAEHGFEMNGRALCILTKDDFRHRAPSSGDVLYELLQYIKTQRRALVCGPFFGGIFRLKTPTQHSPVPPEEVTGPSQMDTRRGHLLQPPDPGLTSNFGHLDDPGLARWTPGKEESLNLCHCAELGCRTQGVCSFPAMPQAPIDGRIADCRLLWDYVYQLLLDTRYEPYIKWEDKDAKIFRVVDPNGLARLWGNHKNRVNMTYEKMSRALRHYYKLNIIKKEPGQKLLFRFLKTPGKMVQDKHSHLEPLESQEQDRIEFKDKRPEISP
Procedure, shortened: as §1

[16] = target: T11, ELF5 (Homo sapiens, UniProt Q9UKW6-2 1-255); details: protein: recombinant; tags: N-terminal GST; dsDNA, one strand shown
T11 sequence: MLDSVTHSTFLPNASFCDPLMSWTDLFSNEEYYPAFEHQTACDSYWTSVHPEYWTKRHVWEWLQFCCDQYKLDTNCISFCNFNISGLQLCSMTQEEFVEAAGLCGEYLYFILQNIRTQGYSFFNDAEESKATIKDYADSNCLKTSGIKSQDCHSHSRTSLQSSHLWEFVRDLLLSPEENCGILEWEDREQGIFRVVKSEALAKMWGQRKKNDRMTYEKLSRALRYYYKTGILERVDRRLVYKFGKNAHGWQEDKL
Procedure, shortened: as §1

[17] = target: T12, ETV3 (Homo sapiens, UniProt P41162-2 1-143); details: protein: recombinant; tags: N-terminal GST; dsDNA, one strand shown
T12 sequence: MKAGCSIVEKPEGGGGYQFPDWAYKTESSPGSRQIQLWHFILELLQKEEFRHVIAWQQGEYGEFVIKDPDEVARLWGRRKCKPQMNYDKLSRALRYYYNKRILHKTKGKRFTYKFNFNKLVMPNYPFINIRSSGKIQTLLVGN
Procedure, shortened: as §1

[18] = target: ETV6 (Homo sapiens, UniProt P41212 1-452); details: protein: recombinant; tags: N-terminal GST; dsDNA, one strand shown
Sequence of ETV6 (P41212 whole entry): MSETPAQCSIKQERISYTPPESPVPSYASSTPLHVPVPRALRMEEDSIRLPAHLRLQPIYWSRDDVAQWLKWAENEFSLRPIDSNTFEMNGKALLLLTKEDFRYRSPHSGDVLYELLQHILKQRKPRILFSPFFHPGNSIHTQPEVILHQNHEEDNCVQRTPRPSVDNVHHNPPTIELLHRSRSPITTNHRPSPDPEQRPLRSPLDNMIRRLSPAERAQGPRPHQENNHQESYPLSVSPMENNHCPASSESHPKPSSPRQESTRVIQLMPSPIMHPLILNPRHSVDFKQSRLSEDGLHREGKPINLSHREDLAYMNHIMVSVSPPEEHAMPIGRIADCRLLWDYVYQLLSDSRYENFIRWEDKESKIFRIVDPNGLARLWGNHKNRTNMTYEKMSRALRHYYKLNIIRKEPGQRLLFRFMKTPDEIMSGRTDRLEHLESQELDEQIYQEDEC
Procedure, shortened: as §1

**Q.** What does the source list for TCCACT?
**A.** binding signal [1]: 1.54 fold enrichment (6-mer frequency, TF over GST control); binding signal [2]: 1.49 fold enrichment (6-mer frequency, TF over GST control); binding signal [3]: 1.47 fold enrichment (6-mer frequency, TF over GST control); binding signal [4]: 1.4 fold enrichment (6-mer frequency, TF over GST control); binding signal [5]: 1.51 fold enrichment (6-mer frequency, TF over GST control); binding signal [6]: 1.49 fold enrichment (6-mer frequency, TF over GST control); binding signal [7]: 1.48 fold enrichment (6-mer frequency, TF over GST control); binding signal [8]: 1.25 fold enrichment (6-mer frequency, TF over GST control); binding signal [9]: 1.33 fold enrichment (6-mer frequency, TF over GST control); binding signal [10]: 1.41 fold enrichment (6-mer frequency, TF over GST control); binding signal [11]: 1.42 fold enrichment (6-mer frequency, TF over GST control); binding signal [12]: 1.49 fold enrichment (6-mer frequency, TF over GST control); binding signal [13]: 1.45 fold enrichment (6-mer frequency, TF over GST control); binding signal [14]: 1.37 fold enrichment (6-mer frequency, TF over GST control); binding signal [15]: 1.4 fold enrichment (6-mer frequency, TF over GST control); binding signal [16]: 1.42 fold enrichment (6-mer frequency, TF over GST control); binding signal [17]: 1.41 fold enrichment (6-mer frequency, TF over GST control); binding signal [18]: 1.39 fold enrichment (6-mer frequency, TF over GST control)
